Measurements: PubChem BioAssay (EPA / NIEHS)
Values joined by “and” are separate entries in the source; they are usually repeats but may differ in a detail not shown here. Identical values can stand only once. Inconclusive results are not listed. More than one record can exist for a structure, and the calls need not agree. Active and inactive are the calls of the source. The calls were made as follows: active = hit-call score of the fitted dose curve at least 0.9, where 1 is the maximum; inconclusive = response in the unintended direction; inactive = score below 0.9.

Key:
[1] = biological target: Cellular tumor antigen p53 (Homo sapiens) (UniProt P04637); assay: TOX21_p53_BLA_p2_ratio: Tox21 HCT-116 p53 Agonism Beta-lactamase Assay, Ratio, Phase 2 (AID 2283592)
Cellular tumor antigen p53 (Homo sapiens), sequence (P04637 whole entry, looked up): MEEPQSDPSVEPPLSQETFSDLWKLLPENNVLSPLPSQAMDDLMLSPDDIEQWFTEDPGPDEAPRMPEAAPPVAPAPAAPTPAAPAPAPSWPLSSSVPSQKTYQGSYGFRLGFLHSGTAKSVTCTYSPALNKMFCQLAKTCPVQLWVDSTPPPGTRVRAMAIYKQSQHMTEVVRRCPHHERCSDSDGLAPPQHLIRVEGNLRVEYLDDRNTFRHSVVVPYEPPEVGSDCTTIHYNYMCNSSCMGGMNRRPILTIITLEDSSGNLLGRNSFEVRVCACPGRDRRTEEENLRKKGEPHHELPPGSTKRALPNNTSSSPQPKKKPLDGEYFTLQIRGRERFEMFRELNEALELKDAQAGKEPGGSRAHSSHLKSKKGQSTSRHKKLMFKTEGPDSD
How it was run: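 DMSO-normalized, positive-direction endpoint derived from the 460 nm/530 nm FRET ratio in HCT116 p53 beta-lactamase reporter cells exposed 16 h at 37C and loaded with CCF4-AM for 2 h.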

[2] = TOX21_p53_BLA_p3_viability: Viability Assessment in the Tox21 HCT-116 p53 Agonism Beta-lactamase Assay, Phase 3 (AID 2283593);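 also: cells exposed to compound for 16 h before reading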
How it was run: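 Cellular ATP was quantified by CellTiter-Glo luminescence, read after 30 min at room temperature. Beforehand, HCT116 cells (4000/well) received compound 5 h post-seeding, 217-fold diluted from DMSO, then incubated 16 h at 37C.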

[3] = biological target: Cellular tumor antigen p53 (Homo sapiens) (UniProt P04637); assay: TOX21_p53_BLA_p3_ratio: Tox21 HCT-116 p53 Agonism Beta-lactamase Assay, Ratio, Phase 3 (AID 2283596)
How it was run: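 Cells were seeded at 4000/well, rested 5 h at 37C, then dosed with DMSO compound solutions (217-fold dilution) for 16 h. CCF4-AM substrate was loaded for 2 h at room temperature, and the 460/530 nm emission ratio was fitted for gain of signal versus DMSO.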

[4] = TOX21_p53_BLA_p4_viability: Viability Assessment in the Tox21 HCT-116 p53 Agonism Beta-lactamase Assay, Phase 4 (AID 2283597);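 also: hits lower the luminescence signal meaning cytotoxicity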
How it was run: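 In this multiplexed secondary endpoint, HCT116 cells (4000 per well, compound at 5 h, 16 h treatment) received CellTiter-Glo after the beta-lactamase read. Luminescence after 30 min RT reflects ATP, and falling signal marks cytotoxicity.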

[5] = biological target: Cellular tumor antigen p53 (Homo sapiens) (UniProt P04637); assay: TOX21_p53_BLA_p5_ratio: Tox21 HCT-116 p53 Agonism Beta-lactamase Assay, Ratio, Phase 5 (AID 2283599)
How it was run: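 Beta-lactamase reporter ratio (blue 460 nm over green 530 nm, 405 nm excitation) after 2 h CCF4-AM loading, in HCT-116 cells exposed 16 h at 37 C to compounds pinned at 217-fold dilution. Increases relative to DMSO baseline scored.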

[6] = TOX21_p53_BLA_p5_viability: Viability Assessment in the Tox21 HCT-116 p53 Agonism Beta-lactamase Assay, Phase 5 (AID 2283600)
How it was run: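 Here cell health was gauged by ATP levels in wells holding 4000 cells, each treated 16 h with DMSO-delivered compounds at 217-fold dilution; reduced luminescence marked toxicity.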

[7] = biological target: Cellular tumor antigen p53 (Homo sapiens) (UniProt P04637); assay: TOX21_p53_BLA_p4_ratio: Tox21 HCT-116 p53 Agonism Beta-lactamase Assay, Ratio, Phase 4 (AID 2283601)
How it was run: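 Signal is the blue/green (460nm/530nm) ratio of cleaved versus uncleaved CCF4-AM substrate, read after 2 h substrate loading. Cells were HCT116 carrying the p53-responsive beta-lactamase reporter, dosed 16 h at 37C, 5% CO2; CellTiter-Glo measured in parallel.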

[8] = Tanguay_ZF_120hpf_MORT_legacy: (Legacy) Oregon State University Tanguay Lab 120 Hour Post-fertilization zebrafish Assay for Mortality (AID 2283633);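 as to AC50: fitted as increase in binary mortality versus DMSO negative control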
How it was run: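 Single dechorionated Tropical 5D embryos were held with test chemical (0.64% DMSO final) from 6 to 120 hpf at 28C under foil. Deaths at 24 or 120 hpf were recorded as binary calls, analysed for increase over DMSO controls.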

[9] = Tanguay_ZF_120hpf_YSE_legacy: (Legacy) Oregon State University Tanguay Lab 120 Hour Post-fertilization zebrafish Assay for Yolk Sac Edema (AID 2283634);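 as to AC50: actives raise the incidence of yolk sac edema above the DMSO baseline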
How it was run: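 Single dechorionated embryos were held in sealed plates at 28C with test chemical (0.64% DMSO final) from 6 hpf until 120 hpf. Edema of the yolk sac was then recorded as a binary endpoint; non-mortality endpoints were skipped for dead embryos.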

[10] = Tanguay_ZF_120hpf_AXIS_legacy: (Legacy) Oregon State University Tanguay Lab 120 Hour Post-fertilization zebrafish Assay for Body Axis Malformation (AID 2283635);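 as to AC50: potency for an increased fraction of larvae scored with body axis malformation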
How it was run: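 Each dechorionated embryo was exposed alone from 6 hpf, with DMSO at 0.64% (vol/vol) and trimethyltin chloride 5 uM as positive control. Axis malformation was recorded at 120 hpf unless the embryo had died.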

Measured: AC50

CSc1nnc(C(C)(C)C)c(=O)n1N
inactive: all assays above

N#CSCSC#N
inactive: [9] | [10]
active: [1] 19 µM and 15.5 µM | [2] 60.7 µM and 78.2 µM | [3] 14.9 µM and 8.68 µM | [4] 51.1 µM and 61.9 µM | [5] 18.8 µM and 15.9 µM | [6] 66.3 µM and 68.4 µM | [7] 36.5 µM and 18.1 µM | [8] 34.6 µM

C#CC(C)(C)NC(=O)c1cc(Cl)cc(Cl)c1
inactive: all assays above

CC(C)N(C(=O)SCC(Cl)=C(Cl)Cl)C(C)C
inactive: all assays above

CCOP(=S)(OCC)Oc1ccc([N+](=O)[O-])cc1
active: [1] 89.3 µM
inactive: [1] | [2] | [3] | [5] | [8] | [9] | [10]

CNC(=O)ON=C(SC)C(=O)N(C)C
inactive: all assays above

CC1(C(=O)Nc2ccc(O)c(Cl)c2Cl)CCCCC1
inactive: all assays above

CCCOCC(=Nc1ccc(Cl)cc1C(F)(F)F)n1ccnc1
active: [1] 39.9 µM | [2] 35.4 µM | [3] 68.1 µM | [4] 24.9 µM | [5] 48.5 µM | [6] 31.2 µM | [7] 46.2 µM
inactive: [8] | [9] | [10]

COP(=O)(NC(C)=O)SC (centres undefined)
not listed: [6]
inactive: all other assays above

CCc1cccc(C)c1N(C(=O)CCl)C(C)COC (centres undefined)
inactive: all assays above

CCOP(=O)(OCC)Oc1cc(C)nc(C(C)C)n1
not listed: [4] | [7]
inactive: all other assays above

CCOP(=S)(OCC)Oc1ccc2c(C)c(Cl)c(=O)oc2c1
inactive: all assays above

C#CCC1=C(C)C(OC(=O)C2C(C=C(C)C)C2(C)C)CC1=O (centres undefined)
active: [1] 86.7 µM
not listed: [10]
inactive: all other assays above

O=c1ccc(=O)[nH][nH]1
active: [9] 25.4 µM | [10] 51.7 µM
inactive: all other assays above

C[Si](Cn1cncn1)(c1ccc(F)cc1)c1ccc(F)cc1
inactive: [1] | [2] | [3] | [4] | [5] | [6] | [7] | [8]
active: [4] 53 µM | [7] 55.6 µM | [9] 40.9 µM | [10] 10.3 µM

CCC(=O)Nc1ccc(Cl)c(Cl)c1
active: [1] 88 µM | [3] 72.7 µM
inactive: [1] | [2] | [3] | [4] | [5] | [6] | [7] | [8] | [9] | [10]

CC(=NC#N)N(C)Cc1ccc(Cl)nc1
inactive: all assays above

CC[C@H](C)[C@H]1O[C@]2(C=C[C@@H]1C)C[C@@H]1C[C@@H](C/C=C(\C)[C@@H](O[C@H]3C[C@H](OC)[C@@H](O[C@H]4C[C@H](OC)[C@@H](NC)[C@H](C)O4)[C@H](C)O3)[C@@H](C)/C=C/C=C3\CO[C@@H]4[C@H](O)C(C)=C[C@@H](C(=O)O1)[C@]34O)O2
active: [1] 59.1 µM | [2] 14.4 µM | [3] 54.1 µM | [4] 8.89 µM | [5] 56.9 µM | [6] 14.9 µM | [7] 32.7 µM | [8] 5.52 µM | [9] 0.247 µM
inactive: [10]

CCOP(=S)(OCC)Oc1cc(C)nc(C(C)C)n1
active: [2] 49.5 µM | [3] 67.9 µM | [5] 41.7 µM | [6] 36.1 µM
inactive: [1] | [2] | [3] | [4] | [6] | [7] | [8] | [9]

Cc1cc(C2CC2)nc(Nc2ccccc2)n1
active: [4] 64.9 µM | [7] 72.6 µM
not listed: [9]
inactive: all other assays above

CCOP(=S)(OCC)OC(Cl)C(Cl)(Cl)Cl (centres undefined)
not listed: [4] | [5]
inactive: all other assays above

COP(=O)(OC)C(O)C(Cl)(Cl)Cl (centres undefined)
active: [9] 56.1 µM
inactive: all other assays above

CCOC(=O)CC(SP(=O)(OC)OC)C(=O)OCC (centres undefined)
active: [10] 16.5 µM
inactive: all other assays above

Nc1nc(N)nc(NC2CC2)n1
inactive: all assays above

COc1cc(OC)nc(Sc2cccc(Cl)c2C(=O)O)n1
inactive: all assays above

S=C1NCCN1
not listed: [8]
inactive: all other assays above

CNc1cnn(-c2cccc(C(F)(F)F)c2)c(=O)c1Cl
not listed: [4] | [6] | [7]
inactive: all other assays above

CN(C)NC(=O)CCC(=O)O
inactive: all assays above

CSC1=N[C@@](C)(c2ccccc2)C(=O)N1Nc1ccccc1
active: [8] 12.6 µM | [9] 3.52 µM
inactive: all other assays above

CCC(CC)Nc1c([N+](=O)[O-])cc(C)c(C)c1[N+](=O)[O-]
inactive: all assays above

CON=C(C(=O)OC)c1ccccc1CON=C(C)c1cccc(C(F)(F)F)c1
active: [1] 1.25 µM | [3] 3.12 µM | [5] 2.24 µM | [7] 1.65 µM | [9] 7.29 µM
inactive: [2] | [4] | [6] | [8] | [10]

FC(F)C(F)(F)OCC(Cn1cncn1)c1ccc(Cl)cc1Cl (centres undefined)
active: [4] 60.5 µM | [9] 43.2 µM | [10] 15.7 µM
inactive: all other assays above

CCCCN(CC)c1c([N+](=O)[O-])cc(C(F)(F)F)cc1[N+](=O)[O-]
not listed: [7]
inactive: all other assays above

CC(C)=CC1C(C(=O)OCN2C(=O)C3=C(CCCC3)C2=O)C1(C)C (centres undefined)
active: [4] 46.1 µM
inactive: [1] | [2] | [3] | [4] | [5] | [6] | [7] | [8] | [9] | [10]

CCOP(=O)(NC(C)C)Oc1ccc(SC)c(C)c1 (centres undefined)
active: [9] 24.8 µM | [10] 22.1 µM
inactive: all other assays above

CCc1cccc(CC)c1N(COC)C(=O)CCl
inactive: [9] | [10]
active: [8] 13.4 µM

CCCCOC(=O)[C@@H](C)Oc1ccc(Oc2ccc(C#N)cc2F)cc1
not listed: [2] | [3] | [6]
inactive: all other assays above

CCc1cnc(C2=NC(C)(C(C)C)C(=O)N2)c(C(=O)O)c1 (centres undefined)
inactive: [8] | [9] | [10]

CC(COc1ccc(Oc2ccccc2)cc1)Oc1ccccn1 (centres undefined)
inactive: [1] | [4] | [5] | [7] | [8] | [10]

CN1COCN(Cc2cnc(Cl)s2)C1=N[N+](=O)[O-]
not listed: [3] | [4] | [6]
inactive: all other assays above
